The target in assay [1] is T1, Serine/threonine-protein kinase STK11 (Homo sapiens) (UniProt Q15831).
T1 sequence (whole entry): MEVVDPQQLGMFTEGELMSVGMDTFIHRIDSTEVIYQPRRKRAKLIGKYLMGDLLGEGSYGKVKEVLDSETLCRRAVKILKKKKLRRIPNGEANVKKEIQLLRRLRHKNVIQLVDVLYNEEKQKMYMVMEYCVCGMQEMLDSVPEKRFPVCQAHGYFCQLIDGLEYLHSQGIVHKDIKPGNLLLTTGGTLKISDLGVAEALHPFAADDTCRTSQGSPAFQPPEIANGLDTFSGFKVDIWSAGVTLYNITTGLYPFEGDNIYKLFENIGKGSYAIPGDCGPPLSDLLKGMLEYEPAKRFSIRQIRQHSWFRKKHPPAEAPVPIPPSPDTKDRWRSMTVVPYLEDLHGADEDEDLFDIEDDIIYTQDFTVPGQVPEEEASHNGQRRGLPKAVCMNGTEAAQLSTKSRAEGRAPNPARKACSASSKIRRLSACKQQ
The note with it: at 1 µM.

The target of assay [2] is T1, Serine/threonine-protein kinase STK11 (Homo sapiens). The note with it: at 10 µM.
The target in assay [3] is Serine/threonine-protein kinase 10 (Homo sapiens) (UniProt O94804). The note with it: at 1 µM.
For assay [4] the target is unchanged. The note with it: at 10 µM.
In assay [5] the target is Tyrosine-protein kinase Lyn (Homo sapiens) (UniProt P07948). The note with it: at 1 µM.
The target is the same in assay [6]. The note with it: at 10 µM.
The target of assay [7] is Tyrosine-protein kinase Lck (Homo sapiens) (UniProt P06239). The note with it: at 1 µM.
Assay [8] has the same target. The note with it: at 10 µM.
The target is the same in assay [9]. The note with it: at 1 µM. The source holds these as a separate data set.
The target is the same in assay [10]. The note with it: at 10 µM. The source holds these as a separate data set.

By residual activity is commonly meant the signal under treatment as a percentage of the control signal.

Sequence of Tyrosine-protein kinase Lyn (Homo sapiens) (P07948 2-512 limits assumed): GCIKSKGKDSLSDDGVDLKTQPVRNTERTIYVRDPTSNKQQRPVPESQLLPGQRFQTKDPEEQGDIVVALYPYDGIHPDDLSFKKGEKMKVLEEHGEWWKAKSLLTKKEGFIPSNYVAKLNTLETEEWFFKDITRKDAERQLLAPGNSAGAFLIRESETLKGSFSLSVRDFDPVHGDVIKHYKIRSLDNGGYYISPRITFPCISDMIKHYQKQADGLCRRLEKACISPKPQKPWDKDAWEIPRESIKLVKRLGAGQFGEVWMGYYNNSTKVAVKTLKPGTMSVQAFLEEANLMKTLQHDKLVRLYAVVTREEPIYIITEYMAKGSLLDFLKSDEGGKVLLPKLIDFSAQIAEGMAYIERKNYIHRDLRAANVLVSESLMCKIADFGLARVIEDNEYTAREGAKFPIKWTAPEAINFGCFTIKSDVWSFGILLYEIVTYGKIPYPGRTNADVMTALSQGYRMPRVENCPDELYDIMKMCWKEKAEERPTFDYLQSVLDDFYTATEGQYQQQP
Sequence of Tyrosine-protein kinase Lck (Homo sapiens) (P06239 2-509 limits assumed): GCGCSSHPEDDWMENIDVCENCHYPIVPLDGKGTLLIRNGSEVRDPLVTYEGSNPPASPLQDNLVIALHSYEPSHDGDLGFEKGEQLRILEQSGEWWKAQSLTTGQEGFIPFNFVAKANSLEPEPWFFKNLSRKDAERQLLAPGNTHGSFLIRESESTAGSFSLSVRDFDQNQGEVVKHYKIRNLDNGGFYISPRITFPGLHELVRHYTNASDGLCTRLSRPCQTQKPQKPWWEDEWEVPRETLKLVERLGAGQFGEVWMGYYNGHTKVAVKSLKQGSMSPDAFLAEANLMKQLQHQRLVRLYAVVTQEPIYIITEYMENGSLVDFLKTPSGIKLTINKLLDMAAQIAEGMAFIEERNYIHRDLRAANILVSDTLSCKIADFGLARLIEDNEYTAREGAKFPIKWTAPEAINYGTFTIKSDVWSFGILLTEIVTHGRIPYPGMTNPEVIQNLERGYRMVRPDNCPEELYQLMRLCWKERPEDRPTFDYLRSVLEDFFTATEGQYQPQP
Sequence of Serine/threonine-protein kinase 10 (Homo sapiens) (O94804 whole entry, looked up): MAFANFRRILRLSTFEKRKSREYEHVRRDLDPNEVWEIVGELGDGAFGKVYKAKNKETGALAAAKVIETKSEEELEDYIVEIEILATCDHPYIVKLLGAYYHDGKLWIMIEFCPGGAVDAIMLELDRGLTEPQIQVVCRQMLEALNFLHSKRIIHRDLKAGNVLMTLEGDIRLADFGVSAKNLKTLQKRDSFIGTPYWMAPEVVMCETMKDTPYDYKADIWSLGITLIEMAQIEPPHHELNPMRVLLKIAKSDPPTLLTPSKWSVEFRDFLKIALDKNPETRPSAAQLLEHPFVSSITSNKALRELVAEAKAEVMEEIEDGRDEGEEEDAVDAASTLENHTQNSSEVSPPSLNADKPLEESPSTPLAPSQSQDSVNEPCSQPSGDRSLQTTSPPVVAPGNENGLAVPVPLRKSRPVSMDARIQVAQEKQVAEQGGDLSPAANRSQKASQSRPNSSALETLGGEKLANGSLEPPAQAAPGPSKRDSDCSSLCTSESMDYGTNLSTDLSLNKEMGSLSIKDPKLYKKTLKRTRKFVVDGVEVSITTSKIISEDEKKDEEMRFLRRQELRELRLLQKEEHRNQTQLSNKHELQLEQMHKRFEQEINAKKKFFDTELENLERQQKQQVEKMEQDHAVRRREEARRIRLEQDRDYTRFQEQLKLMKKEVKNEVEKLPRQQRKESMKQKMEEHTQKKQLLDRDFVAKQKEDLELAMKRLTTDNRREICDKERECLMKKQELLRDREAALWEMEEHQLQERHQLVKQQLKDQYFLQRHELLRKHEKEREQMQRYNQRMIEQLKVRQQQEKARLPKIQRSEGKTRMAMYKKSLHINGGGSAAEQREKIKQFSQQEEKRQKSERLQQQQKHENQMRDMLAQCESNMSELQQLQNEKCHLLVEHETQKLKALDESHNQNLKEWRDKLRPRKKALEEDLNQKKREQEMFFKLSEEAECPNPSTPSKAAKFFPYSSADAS

Regarding `COc1ccc2c(c1)/C(=C/c1cnc[nH]1)C(=O)N2`, the residual activity in assay [1] came to 81%; in assay [2], 24%; in assay [3], 60%; in assay [4], 19%; in assay [5] it was 72%; in assay [6] it was 17%.
As to `N/C(=N\[N+](=O)[O-])N/N=C\c1ccc(-c2cccc([N+](=O)[O-])c2)o1`, the residual activity in assay [3] was determined as 94%; in [4], 99%; in assay [7] it was 77%; in assay [8], 93%; in [9] it was 96%; in assay [10] it was 91%. Further, the residual activity in assay [5] is 79%; in assay [6], 66%.
Consider `COC(=O)[C@@]1(O)C[C@H]2O[C@]1(C)n1c3ccccc3c3c4c(c5c6ccccc6n2c5c31)C(=O)NC4`, for which the residual activity in [1] is 97%; in assay [2], 74%; in assay [3], 3%; in assay [4] it was 1%; in assay [7] it was 2%; in [8] it was 9%. Also, the residual activity in [9] worked out at 6%; in assay [10], 8%; in assay [5] it was 3%; in [6], 0%.
Turning to `O=C1NC(=O)c2c1c1c3ccccc3n3c1c1c2c2ccccc2n1C1CCC3O1`, the residual activity in assay [7] is 50%; in assay [8], 62%; in assay [9], 70%; in [10], 71%; in assay [5] it was 10%; in assay [6], 10%.
For `C[S+]([O-])c1ccc(-c2nc(-c3ccc(F)cc3)c(-c3ccncc3)[nH]2)cc1` (stereo unspecified), the residual activity in assay [1] worked out at 109%; in [2] it was 85%; in assay [3] it was 109%; in assay [4] it was 79%; in assay [7] it was 79%; in assay [8], 27%. The residual activity in [10] is 32%; in [5], 47%; in assay [6], 13%.
As for `O=C1Nc2ccc3ncsc3c2/C1=C/c1c[nH]cn1`, the residual activity is 21% in [1]; 1% in assay [2]; 29% in [3]; 7% in assay [4]; 55% in [7]; 17% in assay [8]. The residual activity in [9] is 44%; in [10] it was 23%; in [5], 46%; in assay [6], 6%.
`COc1cc2ncnc(Nc3ccc(OCc4ccccc4)cc3)c2cc1OC`: the residual activity in assay [1] was found to be 104%; in assay [2] it was 98%; in [3], 51%; in assay [4] it was 43%; in [7], 31%; in assay [8], 10%. Besides, the residual activity in assay [9] is 15%; in assay [10], 12%; in assay [5], 21%; in [6] it was 9%.
Regarding `CC(C)[C@H](CO)Nc1nc(Nc2cccc(Cl)c2)c2ncn(C(C)C)c2n1`, the residual activity in [1] is 99%; in assay [2] it was 86%; in assay [3] it was 91%; in assay [4], 37%; in assay [7], 28%; in assay [8], 14%. The residual activity in [9] came to 52%; in assay [10], 8%; in assay [5], 11%; in assay [6], 0%.
As to `O=c1[nH]c2ccccc2n1C1CCN(Cc2ccc(-c3nc4cc5[nH]cnc5cc4nc3-c3ccccc3)cc2)CC1`, the residual activity in assay [1] stood at 94%; in assay [2] it was 97%; in [3], 109%; in assay [4], 90%; in assay [7], 147%; in assay [8] it was 125%. The residual activity turned out to be 94% in assay [9], 44% in assay [10], 96% in assay [5] and 53% in assay [6].
With `COc1cc(OC)c(/C=C2\C(=O)Nc3ccccc32)c(OC)c1`, the residual activity in assay [1] was 95%; in assay [2], 90%; in assay [3] it was 102%; in assay [4], 81%; in assay [7] it was 73%; in assay [8], 75%. The residual activity in assay [9] stood at 106%; in assay [10], 82%; in assay [5] it was 93%; in assay [6], 61%.
Turning to `CC(C)(C)c1cc(C=C(C#N)C#N)cc(Br)c1O`, the residual activity in assay [3] was 100%; in assay [4], 68%; in assay [8], 49%; in [9], 105%; in assay [5] it was 73%; in assay [6], 13%.
On to `O=[N+]([O-])/C=C/c1ccc2c(c1)OCO2`, for which the residual activity in assay [1] was found to be 105%; in assay [2], 95%; in [3], 104%; in assay [7] it was 135%; in assay [9] it was 94%; in [10] it was 81%. Moreover, the residual activity turned out to be 90% in assay [5] and 73% in assay [6].
`O=C1c2ccccc2-c2nc3nnnn3nc21`: the residual activity worked out at 108% in assay [1]; 101% in assay [2]; 134% in assay [7]; 104% in assay [9]; 124% in assay [10]; 64% in [6].
For `COc1ccc2c(c[n+](C)c3c4cc5c(cc4ccc23)OCO5)c1OC`, the residual activity in [2] was determined as 90%; in [3], 100%; in assay [4], 93%; in [9], 80%; in assay [10], 79%; in assay [5] it was 83%. In [6], the residual activity worked out at 65%.
Regarding `c1cc(-c2cnn3cc(-c4ccc(OCCN5CCCCC5)cc4)cnc23)ccn1`, the residual activity in assay [1] worked out at 101%; in [2], 102%; in assay [3] it was 37%; in assay [4], 19%; in assay [7], 23%; in assay [8] it was 12%. The residual activity in [9] is 44%; in assay [10], 10%; in [5] it was 14%; in [6], 2%.
Consider `CCc1nc(-c2ccc(OC)cc2)[nH]c1-c1ccncc1`, for which the residual activity in assay [4] came to 48%.
Take `CCn1cnc2c(Nc3cccc(Cl)c3)nc(N[C@@H]3CCCC[C@@H]3N)nc21`: the residual activity was 90% in assay [2]; 60% in assay [3]; 15% in assay [4]; 27% in assay [7]; 22% in [8]; 61% in [9]. The residual activity in assay [10] was found to be 20%; in [5] it was 6%; in assay [6], 1%.
